Molecules are shown by their SMILES. “And” between values parts separate entries of the source, which are not always exact repeats. Equal values may be shown once. Values without a mark were called inactive. The source made the active and inactive calls. Cut-off read from the data, not from the text of the source, unless noted: active = nuclear beta-catenin stimulation mostly above about 4.2% (no sharp cut-off); inactive = mostly below about 10%.

The first test has as its system Neuropilin-2 / VEGF-C interaction (human). Description: small molecules blocking Neuropilin-2/VEGF-C interaction – biochemical, microplate binding format, z-score (AID 743281; call rule not given here). The settings on record: microplate NRP2/VEGF-C binding assay; hits give low values.
Turning to `OCCN1CCN(CCCN2c3ccccc3Sc3ccc(C(F)(F)F)cc32)CC1`, the z-score was 0.247.

In the case of `CN[C@H]1CC[C@@H](c2ccc(Cl)c(Cl)c2)c2ccccc21`, the z-score was -0.0357.

In the case of `COc1cc2nc(N(C)CCCNC(=O)C3CCCO3)nc(N)c2cc1OC` (stereo unspecified), the z-score is -0.33.

For the compound `N[C@@H](C(=O)N[C@@H]1C(=O)N2C(C(=O)O)=C(Cl)CS[C@H]12)c1ccccc1`, the z-score is -0.232.

For `Cc1ncc([N+](=O)[O-])n1CC(C)O` (stereo unspecified), the z-score was 0.376.

As to `CN1CCCC(n2nc(Cc3ccc(Cl)cc3)c3ccccc3c2=O)CC1` (stereo unspecified), the z-score was 0.519.

For `CN(CCOc1ccc(CC2SC(=O)NC2=O)cc1)c1ccccn1` (stereo unspecified), the z-score was 0.0365 and -0.614.

Take `NC(=O)N1c2ccccc2CC(=O)c2ccccc21`: the z-score is 0.598.

Take `C/C=C/C(=O)N(CC)c1ccccc1C`: the z-score was -0.426.

As for `CCCCCCNC(=O)n1cc(F)c(=O)[nH]c1=O`, the z-score was 0.686.

In the case of `CN(C)CCc1c[nH]c2ccc(C[C@H]3COC(=O)N3)cc12`, the z-score is -0.511.

Turning to `CCn1cc(C(=O)O)c(=O)c2cc(F)c(N3CCN(C)CC3)cc21`, the z-score was -1.05.

Test system in another test: not listed separately
Description: Wnt pathway potentiators raising nuclear beta-catenin – imaging, WNT3A-conditioned medium, mouse C2C12, NPC library, primary screen (AID 1117326). Note: reference of the scale not given here. Particulars: at 10 µM, hits give high values.
As to `OCCN1CCN(CCCN2c3ccccc3Sc3ccc(C(F)(F)F)cc32)CC1`, the nuclear beta-catenin stimulation was 39.2%.

Turning to `NS(=O)(=O)c1cc2c(cc1Cl)NC=NS2(=O)=O`, the nuclear beta-catenin stimulation is -0.3%.

With `O=C1C(CCS(=O)c2ccccc2)C(=O)N(c2ccccc2)N1c1ccccc1` (stereo unspecified), the nuclear beta-catenin stimulation is 0.9%.

Turning to `Cc1ccc(-c2cc(C(F)(F)F)nn2-c2ccc(S(N)(=O)=O)cc2)cc1`, the nuclear beta-catenin stimulation was 8.6%.

Consider `CN[C@H]1CC[C@@H](c2ccc(Cl)c(Cl)c2)c2ccccc21`, for which the nuclear beta-catenin stimulation is 6.5%.

Turning to `Cc1ccccc1C(OCCN(C)C)c1ccccc1` (stereo unspecified), the nuclear beta-catenin stimulation was 0.6%.

As for `CCc1nc(N)nc(N)c1-c1ccc(Cl)cc1`, the nuclear beta-catenin stimulation was 72.4% (active).

`COc1cc2nc(N(C)CCCNC(=O)C3CCCO3)nc(N)c2cc1OC` (stereo unspecified): the nuclear beta-catenin stimulation was 1.8%.

For the compound `CN(C)CCOC(c1ccc(Cl)cc1)c1ccccn1` (stereo unspecified), the nuclear beta-catenin stimulation was 0.9%.

`N[C@@H](C(=O)N[C@@H]1C(=O)N2C(C(=O)O)=C(Cl)CS[C@H]12)c1ccccc1`: the nuclear beta-catenin stimulation was 0.3%.

As to `Nc1ncn([C@@H]2O[C@H](CO)[C@@H](O)[C@H]2O)c(=O)n1`, the nuclear beta-catenin stimulation was 21.7%.

Take `NCc1ccc(S(N)(=O)=O)cc1`: the nuclear beta-catenin stimulation is 0.8%.

Turning to `Cc1ncc([N+](=O)[O-])n1CC(C)O` (stereo unspecified), the nuclear beta-catenin stimulation is 3.5%.

On to `Cc1ccc(C)c(OCCCC(C)(C)C(=O)O)c1`, for which the nuclear beta-catenin stimulation is 1.3%.

Turning to `CN1CCCC(n2nc(Cc3ccc(Cl)cc3)c3ccccc3c2=O)CC1` (stereo unspecified), the nuclear beta-catenin stimulation was 1.5%.

As for `NS(=O)(=O)c1cc2c(cc1C(F)(F)F)NC(Cc1ccccc1)NS2(=O)=O` (stereo unspecified), the nuclear beta-catenin stimulation is 0.1%.

For the compound `COC1=CC(=O)C[C@@H](C)[C@]12Oc1c(Cl)c(OC)cc(OC)c1C2=O`, the nuclear beta-catenin stimulation was 1.9%.

Regarding `Cc1cn([C@H]2C[C@H](N=[N+]=[N-])[C@@H](CO)O2)c(=O)[nH]c1=O`, the nuclear beta-catenin stimulation is 1.2%.

Regarding `CN(CCOc1ccc(CC2SC(=O)NC2=O)cc1)c1ccccn1` (stereo unspecified), the nuclear beta-catenin stimulation is 4.7%.

In the case of `COc1ccc(OC)c(C(O)CNC(=O)CN)c1` (stereo unspecified), the nuclear beta-catenin stimulation is 3.8%.

As for `OC(CCN1CCCC1)(c1ccccc1)C1CCCCC1` (stereo unspecified), the nuclear beta-catenin stimulation is 4.7%.

Consider `NC(=O)N1c2ccccc2CC(=O)c2ccccc21`, for which the nuclear beta-catenin stimulation was 5.2%.

In the case of `CCCNCC(O)COc1ccccc1C(=O)CCc1ccccc1` (stereo unspecified), the nuclear beta-catenin stimulation is 0.3%.

Take `C/C=C/C(=O)N(CC)c1ccccc1C`: the nuclear beta-catenin stimulation was 1.7%.

`CCCCCCNC(=O)n1cc(F)c(=O)[nH]c1=O`: the nuclear beta-catenin stimulation was 41.7% (active).

For the compound `NC(=O)c1cnccn1`, the nuclear beta-catenin stimulation is -0.1%.

For the compound `CN(C)CCc1c[nH]c2ccc(C[C@H]3COC(=O)N3)cc12`, the nuclear beta-catenin stimulation is 0.3%.

As to `COc1ccccc1OCC(O)COC(N)=O` (stereo unspecified), the nuclear beta-catenin stimulation is -2.7%.

With `COC(=O)Nc1nc2ccc(C(=O)c3ccccc3)cc2[nH]1`, the nuclear beta-catenin stimulation is 78.6% (active).

As to `CCn1cc(C(=O)O)c(=O)c2cc(F)c(N3CCN(C)CC3)cc21`, the nuclear beta-catenin stimulation is 3.6%.

`Cn1cnc([N+](=O)[O-])c1Sc1ncnc2nc[nH]c12`: the nuclear beta-catenin stimulation is 1.2%.

Consider `c1ccc2[nH]c(-c3cscn3)nc2c1`, for which the nuclear beta-catenin stimulation was 1.5%.

On to `Cc1onc(-c2c(Cl)cccc2Cl)c1C(=O)N[C@@H]1C(=O)N2[C@@H]1SC(C)(C)[C@@H]2C(=O)O`, for which the nuclear beta-catenin stimulation was 1.5%.

As to `Clc1ccc2c(c1)C(N1CCNCC1)=Nc1ccccc1O2`, the nuclear beta-catenin stimulation was 0.3%.

`CO[C@@]1(NC(=O)Cc2cccs2)C(=O)N2C(C(=O)O)=C(COC(N)=O)CS[C@@H]21`: the nuclear beta-catenin stimulation was -1.4%.

Regarding `CCc1cccc2c3c([nH]c12)C(CC)(CC(=O)O)OCC3` (stereo unspecified), the nuclear beta-catenin stimulation is 0.9%.

`CC(C)(C)NCC(O)COc1cccc2c1C[C@H](O)[C@H](O)C2` (stereo partly specified): the nuclear beta-catenin stimulation was 1.8%.

For `O=S(=O)(O)CCS`, the nuclear beta-catenin stimulation is 1.9%.

On to `O=c1[nH]cc(F)c(=O)[nH]1`, for which the nuclear beta-catenin stimulation is 6.3%.

(Values after PubChem BioAssay.)
